Screening results from PubChem BioAssay.
Only some compounds are listed: those with a hit (about 0.82% of all), similar ones and a draw of the others.
RecA splice inh: Mtb RecA intein splicing inhibition; P9WHJ3; cell-free RecA intein splicing, fluorescence; inhibition, % (no concentration beside the values); 290,000 compounds, 0.75% hits; in the data active = inhibition above about 30%; inconclusive = no clear call, values can overlap the other calls;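 note: 0% = vehicle wells and 100% = reference inhibitor control wells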
UGM FP inh: inhibitors of M. tuberculosis UDP-galactopyranose mutase. P9WIQ1. purified UGM, fluorescence polarization probe displacement. inhibition, % at 10 µM. 320,000 compounds, 0.06% hits; in the data active = inhibition above about 10%, passing the limit was not always enough; inconclusive = no clear call, values can overlap the other calls
Y pestis TopoI: blocks Yersinia pestis topoisomerase I activity; Y. pestis Topo-I cleavage product accumulation, plate reader; activity, % at 10 µM; 360,000 compounds, 0.064% hits; AID 504884; in the data active = activity above about 50%, passing the limit was not always enough; inconclusive = no clear call, values can overlap the other calls
FadD28 FP inh: inhibitors of Mycobacterium tuberculosis FadD28 bisubstrate binding | FadD28 bisubstrate probe binding, fluorescence polarization | inhibition, % at 12.5 µM | 360,000 compounds, 0.22% hits | AID 588549; in the data active = inhibition above about 8.5%, passing the limit was not always enough; inconclusive = no clear call, values can overlap the other calls
BioA inh-1: BioA (M. tuberculosis) enzyme inhibition; purified M. tuberculosis BioA enzyme, plate reader; inhibition, % at 9.99 µM; 360,000 compounds, 0.096% hits; AID 602481; in the data active = inhibition above about 40%; inconclusive = no clear call, values can overlap the other calls
Rv3671c protease: inhibitors of M. tuberculosis serine protease Rv3671c. P9WHR9. inhibition, % at 5.96 µM. 320,000 compounds, 0.048% hits. AID 2606; in the data active = inhibition above about 38%;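 note: extracellular domain of Rv3671c used as enzyme; 0% = enzyme with DMSO and 100% = no enzyme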
BioA inh-2: inhibitors of Mycobacterium tuberculosis BioA enzyme; shares compounds with BioA inh-1; purified BioA enzyme, plate reader, dose response; max activity, %; 310 tested, under 10 active; AID 651679;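 note: top concentration of the dilution series was 10 µM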
Target sequence (P9WQ81 whole entry, looked up): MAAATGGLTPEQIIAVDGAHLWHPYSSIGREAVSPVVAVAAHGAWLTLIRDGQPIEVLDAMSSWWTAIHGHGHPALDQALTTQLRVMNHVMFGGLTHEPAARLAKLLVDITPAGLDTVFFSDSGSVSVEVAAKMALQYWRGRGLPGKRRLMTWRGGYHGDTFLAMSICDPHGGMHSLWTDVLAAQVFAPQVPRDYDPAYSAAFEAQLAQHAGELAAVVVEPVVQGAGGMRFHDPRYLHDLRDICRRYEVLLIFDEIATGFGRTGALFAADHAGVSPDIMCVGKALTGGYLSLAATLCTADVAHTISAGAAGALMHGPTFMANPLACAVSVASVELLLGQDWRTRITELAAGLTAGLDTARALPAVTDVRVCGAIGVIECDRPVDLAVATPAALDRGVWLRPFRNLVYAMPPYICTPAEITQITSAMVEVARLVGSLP
HepG2 tox 2: kills HepG2 cells. HepG2 cytotoxicity, plate reader. 310 tested, under 10 active. shares compounds with BioA inh-1. max activity, %
3T3 cytotox 5: NIH3T3 viability loss. shares compounds with BioA inh-1. NIH3T3 cytotoxicity, plate reader. activity change, negative = cytotoxicity, % at 26 µM. 310 tested, under 10 active. AID 651900
An asterisk follows results filed as active; i = inactive; u = inconclusive; x = no result given; [ ] = remark or other dose. Unless noted, the rule behind the calls is not given here.

SMILES	RecA splice inh	UGM FP inh	Y pestis TopoI	FadD28 FP inh	BioA inh-1	Rv3671c protease	BioA inh-2	HepG2 tox 2	3T3 cytotox 5
COC(=O)c1ccc(C(C(=O)NC2CCCCC2)N(Cc2ccc(F)cc2)C(=O)Cc2cccs2)cc1 (centres undefined)	-2	0	28	-2	0	-5	x	x	x
CCc1ccc(C(=O)Cn2ncc(Cl)c(Cl)c2=O)cc1	15	1	-6	-2	-2	-9	x	x	x
O=C(C[C@H]1C=C[C@@H](NC(=O)CCN2CCCCC2)[C@@H](CO)O1)Nc1ccc(-c2ccccc2)cc1	x	x	x	x	3	x	x	x	x
CCCCCCN1C[C@H](n2cc(-c3ccc(F)cc3)nn2)[C@@H](O)C[C@@H]1c1ccc(OC)cc1	x	x	-3	-3	-1	x	x	x	x
Cc1noc(C)c1NC(=O)Nc1cccc2c1O[C@H](CN(C)C(=O)Nc1ccc(F)cc1)[C@H](C)CN([C@H](C)CO)C2=O	x	x	x	x	0	x	x	x	x
O=c1[nH]c(N2CCN(Cc3ccc4c(c3)OCO4)CC2)nc2c1CCC2	x	0	4	0	76*	1	-10	-12	-7
C[C@H](CO)N1C[C@H](C)[C@@H](CN(C)CC2CC2)Oc2cc(-c3cncnc3)ccc2S1(=O)=O	x	x	x	x	0	x	x	x	x
COc1cc2c3cc1Oc1cc(ccc1O)C[C@@H]1c4c(cc(OC)c(O)c4Oc4cccc(c4)C[C@@H]3N(C)CC2)CC[N+]1(C)C	x	-2	0	1	51*	1	-7	15	2
CN(C)CC(=O)Nc1ccc2c(c1)[C@@H]1C[C@H](CC(=O)NCc3ccc4c(c3)OCO4)O[C@H](CO)[C@@H]1O2	x	x	x	x	-2	x	x	x	x
C[C@H]1CCCCO[C@@H](CN(C)S(=O)(=O)c2ccc(Cl)cc2)[C@@H](C)CN([C@@H](C)CO)C(=O)c2cc(NC(=O)NC3CCCCC3)ccc2O1	x	x	x	x	-1	x	x	x	x
CC1CCCN(c2ccc(C(=O)Nc3cccnc3)cc2[N+](=O)[O-])C1 (centres undefined)	5	-1	7	-3	54*	-7	-7	5	-9
O=C(Nc1ccc(Cl)c(-c2nc3ccccc3[nH]2)c1)c1cccnc1	1	2	6	-14	64*	-22	23	22	-6
COC(=O)c1sc(N)c(C(=O)OC)c1CSc1nnc(-c2ccccc2Cl)n1C	-1	1	16	1	59*	-2	-5	7	-8
CC(=O)N1CCC2(CC1)C(C#N)=C(N)Oc1n[nH]c(C(F)(F)F)c12	-10	1	-14	2	x	7	x	x	x
Cc1nc(-c2cccnc2)sc1C(=O)Nc1cccc(C(F)(F)F)c1	1	1	-2	-6	50*	-26	-9	u	-2
C[C@H]1CN([C@@H](C)CO)C(=O)c2cccc(NC(=O)C3CC3)c2O[C@@H]1CN(C)C(=O)Nc1cccc2ccccc12	x	x	x	x	-1	x	x	x	x
CCCNC(=O)C[C@@H]1CC[C@H]2[C@@H](COC[C@@H](O)CN2C(=O)Nc2c(C)noc2C)O1	x	x	x	x	-1	x	x	x	x
COc1ccc(C2c3c(-c4cc(Cl)c(C)cc4O)n[nH]c3C(=O)N2Cc2cccnc2)cc1OC (centres undefined)	2	2	-2	-8	56*	-5	-6	-10	-6
O=C(CSc1ncnc2c1nnn2Cc1ccc(F)cc1)NC1CCCCC1	1	-1	5	0	x	6	x	x	x
CC(C)CC(=O)Nc1ccc(S(=O)(=O)N2CC3CC(C2)c2cccc(=O)n2C3)cc1 (centres undefined)	-1	1	-1	-2	-1	7	x	x	x
C[C@@H]1CCCCO[C@@H](CN(C)Cc2ccc(C(=O)O)cc2)[C@H](C)CN([C@@H](C)CO)C(=O)c2cc(NC(=O)Nc3ccc4c(c3)OCO4)ccc2O1	x	x	x	x	0	x	x	x	x
O=C(Nc1ccc2c(c1)OCO2)N[C@@H]1CC[C@H](CCNC(=O)C2CC2)O[C@H]1CO	x	x	x	x	2	x	x	x	x
O=C(Nc1ccc(F)c(F)c1)C1CCN(S(=O)(=O)c2cccs2)CC1	x	-1	-1	-1	58*	-2	-9	14	-5
C[C@@H]1CN([C@@H](C)CO)C(=O)c2cc(C3=CCCC3)cnc2O[C@H]1CN(C)Cc1ccccn1	x	x	x	x	-3	x	x	x	x
CC(=O)c1ccc(N2CCN(S(=O)(=O)c3c(C(=O)N4CCCC4)c(C)n(C)c3C)CC2)cc1	-1	-2	9	0	42*	2	-3	-5	13
SMILES	RecA splice inh	UGM FP inh	Y pestis TopoI	FadD28 FP inh	BioA inh-1	Rv3671c protease	BioA inh-2	HepG2 tox 2	3T3 cytotox 5
Cc1noc(C)c1NC(=O)Nc1ccc2c(c1)CC(=O)N([C@H](C)CO)C[C@@H](C)[C@@H](CN(C)C(=O)NC(C)C)O2	x	x	x	x	0	x	x	x	x
NC(=O)C1CCN(C2=C(NS(=O)(=O)c3ccccc3)C(=O)c3ccccc3C2=O)CC1	-1	1	-1	0	x	-7	x	x	x
CC(=O)c1ccc(N2CCN(C(=O)Cc3ccccc3)CC2)c(F)c1	-7	-1	6	-2	55*	-5	-5	20	2
O=C(Nc1ccccc1)N1CCN(c2ccccc2)CC1	x	x	2	1	-1	x	x	x	x
COc1ccc(C(=O)Nc2ccc(Cn3ccnc3)cc2)cc1OC	0	0	-5	-2	44*	0	-3	19	3
CCOc1ccc(CCNC(=O)c2cnc(C)cn2)cc1OCC	-1	2	5	x	69*	-2	-6	27	6
CCOCCCNC(=O)CSc1nc2nc(C)c(Cc3ccccc3)c(C)n2n1	-1	-2	0	-1	76*	8	-8	12	-10
CN1c2ccc(-c3cccc(F)c3)cc2[C@H]2[C@H](CCN2C(=O)c2ccncc2)[C@H]1CO	x	x	x	x	95*	x	-11	i	2
CN1c2ccc(-c3cccc(F)c3)cc2[C@H]2[C@H](CCN2C(=O)C2CCOCC2)[C@H]1CO	x	x	x	x	76*	x	-3	i	-1
COc1ccccc1S(=O)(=O)N1CC[C@@H]2[C@H](CO)Nc3ccc(-c4cccc(C#N)c4)cc3[C@@H]21	x	x	x	x	48*	x	20	i	1
Cc1ccc(C)c(Sc2ccc(NC(=O)CCN3C(=O)NC4(CCCC4)C3=O)cc2)c1	x	3	12	-10	0	-30	x	x	x
COC(=O)c1c(C(=O)OC)c(-c2cccc(F)c2)n2c1CS(=O)C2 (centres undefined)	4	-1	3	-2	98*	-6	-6	-11	8
CCN1C(=O)/C(=C\c2cccc(OC(=O)c3ccco3)c2)SC1=S	1	4	2	0	-2	-10	x	x	x
Cc1cccc(-n2c(SCC(=O)N(C)C3CCS(=O)(=O)C3)nc3ccccc3c2=O)c1C (centres undefined)	0	-1	10	-4	47*	-4	3	17	4
CCCCNC(=O)CSc1nc(CCC)nc2ccccc12	6	-1	13	-3	x	-3	x	x	x
O=C(COc1ccc2ccc(=O)oc2c1)N1CCN(c2ccc(F)cc2)CC1	3	-2	3	-3	55*	4	-11	-12	-8
